Assay outcomes: PubChem, University of Kansas High Throughput Screening Laboratory
The full list was thinned out, with hits kept by preference.
Pf apPOL block – Pf-apPOL DNA polymerase inhibition. Recombinant Pf-apPOL, molecular beacon fluorescence, 1.5 h. inhibition, % at 10 µM. 210,000 compounds, 0.25% hits. AID 1794808
mHTT CaM bind – disrupts binding of mutant huntingtin to calmodulin; P42858; AlphaScreen His-mHTT/GST-CaM binding, luminescence; inhibition, % at 15 µM; 190,000 compounds, 3.6% hits; AID 1671202
Of the large screens only hits and unclear results are named; the others gave an inactive call; ! = not confirmed by another sample. No stated cut-off is given here; in the data, active means inhibition above about 50%; inactive means the rest.

O=C1CCN(CCc2ccccc2)CCN1[C@H](CSc1ccc(Br)cc1)Cc1ccccc1	mHTT CaM bind 75!
CCCC(=O)N1CCc2c(c(C(=O)NCc3ccc(Cl)cc3)nn2C)C1	mHTT CaM bind 84
CN(C)c1cccc(C(=O)Nc2ccc3c(N4CCCC4)ncnc3c2)c1	mHTT CaM bind 58.0
O=C(CN1CCN(c2ccccc2)C1=O)Nc1cccnc1	none
Cc1ccc(-n2cnc3cc(C(=O)NCc4ccco4)ccc32)c(C)c1	none
COc1cc(OC)c2ccc(=O)oc2c1C(CC(=O)N1CCCC1)c1ccc2c(c1)OCO2 (configuration not stated)	none
COc1cccc(-c2nc(C3CCN(C(=O)c4ccc(C(F)(F)F)cc4)CC3)no2)c1	mHTT CaM bind 86
C#CCSc1ccccc1C(=O)O	none
COc1ccccc1N1CCN(Cc2ccc(Br)o2)CC1	Pf apPOL block 84.8
O=C(NC(c1ccccc1)c1ccc2cccnc2c1O)c1ccccc1 (configuration not stated)	mHTT CaM bind 100
O=C(NCCNC(=O)c1ccc(F)c(F)c1)c1ccc(NC(=O)c2ccc(F)cc2)cc1	mHTT CaM bind 69
CCc1cccc2c1NC(c1ccc(OC)c([N+](=O)[O-])c1)C1CC=CC21 (configuration not stated)	mHTT CaM bind 59
O=C(Cc1nc(-c2ccccc2)n[nH]1)Nc1ccc(F)c(F)c1	none
O=C(Nc1nc(-c2ccccc2)cs1)c1ccccc1	none
O=C(c1ccc(-c2ccsc2)nc1)N1CCCC1	none
CN(CC(=O)NCc1cccs1)c1nc2ccccc2s1	none
CCc1ccc(O)c(N=Cc2cc(C)ccc2O)c1	none
CSC[C@H]1CN(CCc2ccccc2)C(=O)[C@@H]1CC(=O)Nc1ccc(Br)cc1	mHTT CaM bind 63.0
CCCN(CCC)S(=O)(=O)c1ccc([N+](=O)[O-])cc1	none
Cc1nc(C)c(-c2ccc(SCC(=O)c3ccc([N+](=O)[O-])cc3)nn2)s1	none
Cc1ccc(N2NC(=O)/C(=C\c3cccs3)C2=O)cc1Cl	none
COc1cc(N/C=C(\C#N)c2nc(-c3ccc(F)cc3)cs2)c(OC)cc1Cl	none
COc1ccc(C2C(C(=O)Nc3ccc(F)c(Cl)c3)CC(=O)N2c2ccc(OC)cc2)cc1 (configuration not stated)	mHTT CaM bind 100
COc1ccc(NC(=O)C2CCc3nc(N4CCN(C(C)=O)CC4)sc3C2)c(OC)c1 (configuration not stated)	none
CNC(=O)N1CCc2[nH]cnc2C1c1ccncc1 (configuration not stated)	none
COc1ccc(C(=O)N2CCc3c(c(-c4nc(Cc5ccccc5)no4)nn3C)C2)cc1	none
COc1ccc(CC(=O)NCC2OCCc3ccccc32)cc1OC (configuration not stated)	none
CCCn1ncc(N2CCC(C(=O)NCc3ccncc3)CC2)cc1=O	none
CCCCOc1ccc(CNc2ccc3c(c2)OCO3)cc1	mHTT CaM bind 91.5
O=C(O)c1cccc2c1NC(c1cccc(Br)c1)C1CC=CC21 (configuration not stated)	mHTT CaM bind 92
CCNC(=O)c1cc(NC(=O)C2CCC2)cc2nc(C)ccc12	none
CCCC1=NN2C(=N)/C(=C/c3cccc(Br)c3)C(=O)N=C2S1	none
COc1cccc(C(=O)Nc2ccc(NC(=O)c3ccccc3)c(C)c2)c1	none
N=C1S/C(=C\c2ccc(-c3ccc(F)c(Cl)c3)o2)C(=O)N1c1nccs1	none
COc1ccc(NC(=O)COc2ccccc2)c2ccccc12	Pf apPOL block 74
COc1cccc(CN2CCc3c(cc(C(=O)Nc4ccccc4)n3C)C2)c1	mHTT CaM bind 59
COc1ccc(NC(=O)NCCC2CCN(S(=O)(=O)c3ccccc3)CC2)c(OC)c1	none
CCc1ccccc1NC(=O)N1CC2CCCN2c2ccccc21 (configuration not stated)	mHTT CaM bind 79
CC(C)(C)c1nc(CN2CCCCC2)cc(CN2CCCCC2)c1O	none
CCOc1ccccc1C(=O)N1CCC2(CC1)NC(=O)N(Cc1ccc(Cl)cc1)C2=O	mHTT CaM bind 55.0
COCCN(CCOC)S(=O)(=O)c1ccc(C(=O)Nc2nnc(COC)o2)cc1	none
CC1CCCC(NC(=O)CCSCc2ccc(Cl)cc2)C1C (configuration not stated)	none
Cc1cccc2c1NC(=O)C2(c1ccc(O)cc1)c1ccc(O)cc1	none
C=CCn1c(-c2ccccc2)csc1=Nc1c(C)n(C)n(-c2ccccc2)c1=O	none
COc1ccc(NC(=O)CN2CCC(C(=O)NCc3cccnc3)CC2)c(OC)c1	none
Cc1nc2c(SCC(=O)Nc3ccc4c(c3)OCO4)nnc(-c3ccccc3)c2s1	none
COc1ccccc1-n1cc2c(c1-c1ccccc1)c(=O)n(C)c(=O)n2C	none
O=C(Nc1ccccc1Cl)C1CN(C(=O)c2ccncc2)CC12CCCCC2 (configuration not stated)	none
CSc1nnc2c(n1)OC(c1cc3c(cc1Cl)OCO3)N(C(C)=O)c1ccccc1-2 (configuration not stated)	mHTT CaM bind 78
Cc1ccccc1C(=O)Nc1c2c(nn1-c1ccc(Cl)cc1)CSC2	none
Cc1c(C(=O)NC(C)(C)C)sc2nc(-c3ccc(F)cc3)cn12	none
O=S1(=O)[C@H]2C[C@H]3C=C[C@@]2(CN1Cc1ccccc1Br)O3	none
Cc1cc(C=Nc2ccc(N3CCOCC3)cc2)c(O)c([N+](=O)[O-])c1	none
CCn1c(C2CCN(C(=O)Nc3ccccc3)C2)nc2cccnc21 (configuration not stated)	none
O=C(COc1ccc2c(c1)OCO2)NCCOc1ccc(-c2ccccn2)nn1	mHTT CaM bind 100
O=c1cc(O)c2sc(Nc3ccc(F)cc3)nc2[nH]1	none
Cc1ccc(-c2cc(C(=O)N3CCN(c4ccc(F)cc4)CC3)ccn2)s1	mHTT CaM bind 74
Cc1cc(-c2nc(-c3ccnn3S(=O)(=O)c3cccc(C(F)(F)F)c3)cs2)no1	none (no result: mHTT CaM bind)
CCCOc1ccc(C2Nc3ccc4ncccc4c3C3=C2C(=O)CCC3)cc1 (configuration not stated)	mHTT CaM bind 58
CC(C)(C)NC(=O)c1ccc(-c2ccc(F)cc2)nc1	none
O=C(NCc1ccc(F)cc1)c1ccc(CS(=O)(=O)Cc2ccccc2Cl)o1	none
CC(=O)NC(c1ccc2c(c1)OCO2)c1cc(Cl)c2cccnc2c1O (configuration not stated)	mHTT CaM bind 100.0
Cc1c(Cl)cccc1-c1ccc(C(=O)O)o1	none
Cc1ncc(CO)c2cc(C(=O)Nc3ccc(Cl)cc3)c(=Nc3cccc(F)c3)oc12	none
OC(CSCc1cccc(C(F)(F)F)c1)C(O)CSCc1cccc(C(F)(F)F)c1 (configuration not stated)	mHTT CaM bind 100 (no result: Pf apPOL block)
COc1ccc(/C=C2\CCCC(C(=O)C(F)(F)F)=C2O)cc1	mHTT CaM bind 55
Brc1ccc(C2C=C(c3cccs3)Nc3ncnn32)cc1 (configuration not stated)	none
CCOc1ccccc1N1CCN(C(=O)c2cc(OC)cc(OC)c2)CC1	none
CCc1ccc(C2C(C#N)=C(SCC(=O)c3cccc([N+](=O)[O-])c3)NC(C)=C2C(C)=O)cc1 (configuration not stated)	none
